The full data set covers some 8,800 targets. This sample favours those with a hit. About 0.5% of all pairs of compound and target were hits. A number with no mark means an inactive call.
Legend:
Assay in all cases: log2 fold change, soluble protein after heating vs DMSO (PISA); higher = thermal stabilisation; K562 lysate, 10 uM; active = over 0.2 and 3.5 SD of the protein, either way, in both replicates (recomputed)
ibrutinib = compound: C=CC(=O)N1CCC[C@@H](n2nc(-c3ccc(Oc4ccccc4)cc3)c3c(N)ncnc32)C1 [ibrutinib]
Method in brief: (§1)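 Pellets of K562 cells were dounce-homogenised in PBS pH 7.4 with 1 mM MgCl2, and the crude extract was held at 1 mg/mL protein for a 30 min treatment with 10 μM compound. Aliquots were heated for 3 min over 48°C-58°C and pooled before NP-40 was added to 0.5% at 4°C. The supernatant from 21,000xg for 90 min was quantified by TMTpro 16plex LC-MS/MS with channel sums equalised. Values are reported from duplicates as log-two fold change in thermal stability relative to solvent controls.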

[1] = compound: CC(=O)c1cnc2ccc(-c3cc(Cl)c(O)c(Cl)c3)nc2c1N[C@H]1CC[C@H](CN(C)C)CC1
Method in brief: as §1

ralimetinib = compound: CC(C)(C)Cn1c(N)nc2ccc(-c3[nH]c(C(C)(C)C)nc3-c3ccc(F)cc3)nc21 [ralimetinib]
Method in brief: as §1

[2] = compound: CC(C)(O)CC(=O)NCCn1ccc2ncnc(Nc3ccc(Oc4cccc(C(F)(F)F)c4)c(Cl)c3)c21
Method in brief: as §1

[3] = compound: CC(C)C1=C2N=C(C=C(N2N=C1)NCC3=CC=CC=C3)NCCCCCCN
Method in brief: as §1

[4] = compound: CC1=C(C(CC(=O)N1)C2=CC=C(C=C2)C(F)(F)F)C(=O)NC3=C(C=C4C(=C3)C=NN4)F
Method in brief: as §1

[5] = compound: CC1=C(C2=C(C=C1)C(=O)C3=CC=CC=C3N2CCCN)C
Method in brief: as §1

[6] = compound: CC1=C(C=C(C=C1)NC(=O)C2=CC(=CC=C2)C(C)(C)C#N)NC3=CC4=C(C=C3)N=CN(C4=O)C
Method in brief: as §1

[7] = compound: CC1=C(C=C(C=C1)NC(=O)C2=CC(=CC=C2)N(C)C)NC(=O)C3=CC=C(C=C3)O
Method in brief: as §1

[8] = compound: CC1=CC=C(C=C1)SC2=C3C=C(SC3=CN=C2)C(=O)N
Method in brief: as §1

Chain of UniProt Q9Y600 (Q9Y600 whole entry, looked up): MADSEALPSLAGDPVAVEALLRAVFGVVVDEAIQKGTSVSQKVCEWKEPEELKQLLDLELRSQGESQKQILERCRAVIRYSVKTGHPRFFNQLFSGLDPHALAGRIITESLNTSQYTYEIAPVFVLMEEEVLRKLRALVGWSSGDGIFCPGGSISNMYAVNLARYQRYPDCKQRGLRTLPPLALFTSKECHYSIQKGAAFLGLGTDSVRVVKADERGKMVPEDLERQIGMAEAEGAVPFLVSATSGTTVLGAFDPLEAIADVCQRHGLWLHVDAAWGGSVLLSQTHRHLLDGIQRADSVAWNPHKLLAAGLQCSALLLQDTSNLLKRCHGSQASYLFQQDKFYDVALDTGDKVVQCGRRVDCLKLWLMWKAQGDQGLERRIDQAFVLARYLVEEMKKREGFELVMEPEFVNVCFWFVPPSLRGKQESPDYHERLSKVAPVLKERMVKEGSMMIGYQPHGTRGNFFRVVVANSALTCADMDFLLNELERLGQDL
Chain of UniProt P68400 (P68400 whole entry, looked up): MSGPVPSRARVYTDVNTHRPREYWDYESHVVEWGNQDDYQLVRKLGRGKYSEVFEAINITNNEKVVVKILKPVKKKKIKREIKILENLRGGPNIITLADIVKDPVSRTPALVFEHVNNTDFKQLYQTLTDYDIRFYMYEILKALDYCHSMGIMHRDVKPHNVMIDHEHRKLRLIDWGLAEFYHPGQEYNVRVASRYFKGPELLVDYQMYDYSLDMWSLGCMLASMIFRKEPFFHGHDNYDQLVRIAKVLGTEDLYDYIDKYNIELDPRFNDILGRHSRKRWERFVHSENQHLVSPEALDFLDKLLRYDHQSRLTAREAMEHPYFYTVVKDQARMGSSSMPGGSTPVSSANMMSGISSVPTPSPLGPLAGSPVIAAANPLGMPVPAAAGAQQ
Chain of UniProt Q9NPI6 (Q9NPI6 whole entry, looked up): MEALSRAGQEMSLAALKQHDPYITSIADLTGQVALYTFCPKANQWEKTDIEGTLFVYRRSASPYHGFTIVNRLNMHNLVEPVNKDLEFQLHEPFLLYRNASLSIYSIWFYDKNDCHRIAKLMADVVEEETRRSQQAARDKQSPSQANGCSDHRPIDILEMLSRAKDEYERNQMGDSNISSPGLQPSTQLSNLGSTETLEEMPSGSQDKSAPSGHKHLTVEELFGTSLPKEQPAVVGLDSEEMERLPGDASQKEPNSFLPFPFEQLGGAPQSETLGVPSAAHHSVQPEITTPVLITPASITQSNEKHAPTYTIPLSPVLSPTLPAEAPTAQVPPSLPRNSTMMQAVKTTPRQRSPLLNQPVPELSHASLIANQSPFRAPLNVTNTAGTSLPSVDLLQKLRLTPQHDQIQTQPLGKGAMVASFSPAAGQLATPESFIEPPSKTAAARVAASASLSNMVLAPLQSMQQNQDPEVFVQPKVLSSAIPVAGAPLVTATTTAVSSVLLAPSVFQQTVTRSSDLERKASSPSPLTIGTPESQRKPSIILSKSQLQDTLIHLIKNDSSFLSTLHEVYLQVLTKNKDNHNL
Chain of UniProt Q9NQI0 (Q9NQI0 whole entry, looked up): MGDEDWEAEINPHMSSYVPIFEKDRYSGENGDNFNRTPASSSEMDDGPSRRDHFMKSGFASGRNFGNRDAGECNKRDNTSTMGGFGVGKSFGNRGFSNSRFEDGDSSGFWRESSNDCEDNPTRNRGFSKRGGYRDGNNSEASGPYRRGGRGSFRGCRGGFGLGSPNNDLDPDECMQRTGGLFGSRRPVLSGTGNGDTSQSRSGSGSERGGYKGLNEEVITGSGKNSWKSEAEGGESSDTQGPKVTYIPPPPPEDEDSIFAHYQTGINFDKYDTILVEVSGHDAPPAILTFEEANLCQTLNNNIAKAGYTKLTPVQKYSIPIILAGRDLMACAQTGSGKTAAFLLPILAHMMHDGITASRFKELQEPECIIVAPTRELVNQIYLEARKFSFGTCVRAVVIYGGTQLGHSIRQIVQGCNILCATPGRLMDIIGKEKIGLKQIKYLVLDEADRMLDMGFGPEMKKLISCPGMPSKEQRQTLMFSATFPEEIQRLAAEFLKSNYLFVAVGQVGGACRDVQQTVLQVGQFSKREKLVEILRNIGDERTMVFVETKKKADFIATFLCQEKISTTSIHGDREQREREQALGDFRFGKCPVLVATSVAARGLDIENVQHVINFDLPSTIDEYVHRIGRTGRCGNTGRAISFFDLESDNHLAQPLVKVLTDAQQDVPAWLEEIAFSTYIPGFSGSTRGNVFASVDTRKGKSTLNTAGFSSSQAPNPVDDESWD
Chain of UniProt P83436 (P83436 whole entry, looked up): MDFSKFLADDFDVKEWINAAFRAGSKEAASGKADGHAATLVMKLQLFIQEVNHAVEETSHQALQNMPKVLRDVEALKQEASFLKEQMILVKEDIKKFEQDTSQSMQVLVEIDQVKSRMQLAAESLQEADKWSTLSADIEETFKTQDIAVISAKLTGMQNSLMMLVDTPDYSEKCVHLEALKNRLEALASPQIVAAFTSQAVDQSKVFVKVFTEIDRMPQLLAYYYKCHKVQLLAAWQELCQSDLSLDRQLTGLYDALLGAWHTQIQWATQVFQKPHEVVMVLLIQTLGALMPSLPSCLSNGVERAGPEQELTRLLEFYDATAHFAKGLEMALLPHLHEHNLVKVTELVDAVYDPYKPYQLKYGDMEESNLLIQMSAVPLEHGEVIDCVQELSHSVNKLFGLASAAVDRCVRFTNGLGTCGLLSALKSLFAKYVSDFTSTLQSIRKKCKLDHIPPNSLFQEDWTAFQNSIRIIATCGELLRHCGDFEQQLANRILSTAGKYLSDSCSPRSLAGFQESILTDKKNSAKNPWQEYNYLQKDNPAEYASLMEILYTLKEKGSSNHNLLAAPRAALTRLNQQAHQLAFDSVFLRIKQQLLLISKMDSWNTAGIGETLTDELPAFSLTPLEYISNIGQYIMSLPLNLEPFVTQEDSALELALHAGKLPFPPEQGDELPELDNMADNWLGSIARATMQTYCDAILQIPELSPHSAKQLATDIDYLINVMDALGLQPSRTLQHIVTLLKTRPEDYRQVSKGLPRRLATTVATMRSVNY
Chain of UniProt P41240 (P41240 whole entry, looked up): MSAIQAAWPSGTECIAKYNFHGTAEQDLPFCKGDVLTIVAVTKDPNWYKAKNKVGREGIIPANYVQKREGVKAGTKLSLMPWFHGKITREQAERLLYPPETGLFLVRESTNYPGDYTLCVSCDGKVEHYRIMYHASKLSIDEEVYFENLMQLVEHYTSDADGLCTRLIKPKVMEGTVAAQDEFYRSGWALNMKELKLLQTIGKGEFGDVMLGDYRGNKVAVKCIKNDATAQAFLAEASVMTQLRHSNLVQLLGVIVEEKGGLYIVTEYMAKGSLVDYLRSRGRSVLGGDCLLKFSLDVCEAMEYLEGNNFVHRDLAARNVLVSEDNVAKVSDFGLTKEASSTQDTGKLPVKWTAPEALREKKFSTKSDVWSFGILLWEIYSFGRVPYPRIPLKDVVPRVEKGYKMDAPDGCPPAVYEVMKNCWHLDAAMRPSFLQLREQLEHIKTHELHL
Chain of UniProt Q9BW66 (Q9BW66 whole entry, looked up): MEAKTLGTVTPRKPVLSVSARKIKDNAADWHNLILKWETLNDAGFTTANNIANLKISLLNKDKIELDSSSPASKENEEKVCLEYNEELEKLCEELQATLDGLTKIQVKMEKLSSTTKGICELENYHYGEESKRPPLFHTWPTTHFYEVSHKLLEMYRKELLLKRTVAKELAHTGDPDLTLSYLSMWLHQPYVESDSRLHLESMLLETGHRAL
Chain of UniProt Q08345 (Q08345 whole entry, looked up): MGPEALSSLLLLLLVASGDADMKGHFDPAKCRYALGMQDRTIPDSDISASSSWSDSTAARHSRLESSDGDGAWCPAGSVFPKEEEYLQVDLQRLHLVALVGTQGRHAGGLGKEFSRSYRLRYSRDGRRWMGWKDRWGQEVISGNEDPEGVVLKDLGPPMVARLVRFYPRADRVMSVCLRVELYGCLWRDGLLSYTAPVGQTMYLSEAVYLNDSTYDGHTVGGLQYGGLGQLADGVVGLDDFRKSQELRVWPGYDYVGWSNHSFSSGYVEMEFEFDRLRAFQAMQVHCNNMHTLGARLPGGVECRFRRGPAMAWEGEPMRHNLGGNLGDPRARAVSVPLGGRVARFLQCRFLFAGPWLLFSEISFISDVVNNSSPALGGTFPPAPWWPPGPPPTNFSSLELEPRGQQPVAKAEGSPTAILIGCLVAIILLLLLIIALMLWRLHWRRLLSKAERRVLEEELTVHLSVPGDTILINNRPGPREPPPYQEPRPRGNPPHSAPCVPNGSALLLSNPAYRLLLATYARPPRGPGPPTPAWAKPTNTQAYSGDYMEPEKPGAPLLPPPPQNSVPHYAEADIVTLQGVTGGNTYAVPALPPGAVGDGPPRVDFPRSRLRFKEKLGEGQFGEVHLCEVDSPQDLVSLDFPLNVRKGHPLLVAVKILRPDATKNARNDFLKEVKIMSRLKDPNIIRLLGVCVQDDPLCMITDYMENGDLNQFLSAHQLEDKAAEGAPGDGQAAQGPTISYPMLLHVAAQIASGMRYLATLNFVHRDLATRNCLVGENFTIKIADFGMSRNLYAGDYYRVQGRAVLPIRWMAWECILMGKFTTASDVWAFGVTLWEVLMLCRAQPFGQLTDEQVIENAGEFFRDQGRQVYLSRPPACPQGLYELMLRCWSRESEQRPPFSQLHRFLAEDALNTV
Chain of UniProt Q92564 (Q92564 whole entry, looked up): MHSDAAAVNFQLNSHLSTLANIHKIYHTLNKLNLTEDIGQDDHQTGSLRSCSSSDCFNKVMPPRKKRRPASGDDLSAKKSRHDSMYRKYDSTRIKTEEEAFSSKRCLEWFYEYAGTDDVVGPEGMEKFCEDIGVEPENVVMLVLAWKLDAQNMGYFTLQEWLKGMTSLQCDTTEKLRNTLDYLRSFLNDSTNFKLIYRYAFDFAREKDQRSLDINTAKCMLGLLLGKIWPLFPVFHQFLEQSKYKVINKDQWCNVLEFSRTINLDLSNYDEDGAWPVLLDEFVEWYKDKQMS

| Target | log2 fold change (ibrutinib) | log2 fold change [1] | log2 fold change (ralimetinib) | log2 fold change [2] | log2 fold change [3] | log2 fold change [4] | log2 fold change [5] | log2 fold change [6] | log2 fold change [7] | log2 fold change [8] |
| --- | --- | --- | --- | --- | --- | --- | --- | --- | --- | --- |
| COG7 (UniProt P83436) | -0.04 | -0.012 | 0.03 | 0.006 | -0.049 | -0.034 | -0.001 | -0.029 | 0.058 | -0.007 |
| CUEDC2 (UniProt Q9H467) | 0.056 | 0.044 | 0.001 | -0.032 | 0.026 | -0.027 | -0.014 | 0.052 | 0.018 | -0.082 |
| DMXL1 (UniProt Q9Y485) | -0.02 | -0.025 | 0.021 | -0.012 | 0.016 | -0.001 | -0.024 | 0 | 0.064 | -0.026 |
| COG4 (UniProt Q9H9E3) | 0.014 | 0.005 | -0.007 | -0.042 | -0.029 | 0 | -0.001 | -0.049 | -0.033 | 0 |
| DNAAF5 (UniProt Q86Y56) | -0.043 | 0.032 | 0.074 | -0.049 | -0.043 | -0.002 | -0.005 | -0.035 | 0.047 | 0.061 |
| CSDE1 isoform 4 (UniProt O75534) | -0.007 | -0.003 | 0.017 | 0.03 | 0.003 | -0.013 | 0.004 | -0.022 | 0.012 | 0.009 |
| DICER1 (UniProt Q9UPY3) | -0.011 | 0.037 | 0.019 | -0.055 | 0.012 | 0.044 | 0.003 | 0.018 | 0.013 | 0 |
| DCP1A (UniProt Q9NPI6) | 0 | -0.016 | 0.004 | -0.042 | 0.025 | 0.013 | -0.02 | 0.046 | 0.011 | 0 |
| DCUN1D4 isoform 3 (UniProt Q92564) | 0.064 | 0.078 | -0.033 | -0.057 | 0.018 | -0.009 | -0.078 | -0.027 | 0.029 | -0.059 |
| DDX54 isoform 2 (UniProt Q8TDD1) | -0.005 | 0.006 | 0.036 | 0.023 | -0.001 | 0.02 | -0.054 | -0.054 | -0.006 | 0.013 |
| CYP24A1 (UniProt Q07973) | 0.01 | -0.036 | -0.03 | -0.159 | 0.019 | -0.05 | -0.051 | 0.183 | 0.007 | -0.067 |
| DNAH10 (UniProt Q8IVF4) | 0.038 | -0.017 | -0.123 | -0.112 | -0.015 | -0.04 | -0.069 | 0.137 | -0.014 | -0.051 |
| DARS (UniProt P14868) | 0.009 | 0.021 | 0.049 | 0.04 | 0.001 | -0.003 | 0.027 | -0.019 | 0.026 | 0.053 |
| CSNK2A1 (UniProt P68400) | -0.041 | 0.468 (active) | 0.002 | -0.028 | -0.054 | -0.039 | 0.158 | -0.078 | -0.01 | 0.002 |
| DDX4 (UniProt Q9NQI0) | 0.019 | -0.004 | 0.04 | 0.087 | -0.032 | 0.008 | 0.1 | – | -0.051 | -0.026 |
| DLG3 isoform 2 (UniProt Q92796) | 0.034 | 0.009 | 0.124 | 0.042 | -0.005 | 0.055 | -0.009 | -0.023 | -0.033 | 0.024 |

| Target | log2 fold change (ibrutinib) | log2 fold change [1] | log2 fold change (ralimetinib) | log2 fold change [2] | log2 fold change [3] | log2 fold change [4] | log2 fold change [5] | log2 fold change [6] | log2 fold change [7] | log2 fold change [8] |
| --- | --- | --- | --- | --- | --- | --- | --- | --- | --- | --- |
| CINP isoform 3 (UniProt Q9BW66) | 0 | -0.012 | 0.047 | -0.051 | – | 0.072 | -0.168 | 0.039 | 0.009 | -0.005 |
| CSK (UniProt P41240) | 0.891 (active) | 0.242 | 0 | 0.181 | 0 | -0.086 | -0.04 | 0.626 (active) | -0.015 | -0.054 |
| CLPB isoform 2 (UniProt Q9H078) | – | -0.016 | 0.002 | -0.024 | -0.006 | 0.002 | -0.054 | -0.011 | 0.025 | 0.012 |
| DES (UniProt P17661) | 0.044 | 0 | 0.025 | -0.16 | -0.01 | -0.026 | -0.045 | 0.057 | -0.017 | -0.057 |
| CSNK1D (UniProt P48730) | -0.086 | 0.494 (active) | -0.038 | -0.112 | – | 0.245 | -0.151 | -0.001 | -0.143 | 0.179 |
| CIP2A (UniProt Q8TCG1) | 0.022 | 0.001 | 0.052 | -0.046 | -0.03 | 0.009 | 0.003 | 0 | 0.059 | -0.033 |
| CSAD isoform 3 (UniProt Q9Y600) | -0.224 | – | -0.019 | -0.048 | 0.041 | – | – | -0.027 | -0.033 | – |
| DNAJC1 (UniProt Q96KC8) | -0.018 | 0.018 | -0.007 | -0.048 | -0.014 | 0.019 | 0.019 | -0.009 | 0.032 | 0.011 |
| CSRP2 (UniProt Q16527) | 0.054 | – | – | – | – | – | – | 0.271 | – | – |
| DDR1 isoform 5 (UniProt Q08345) | 0 | – | 0.205 | 0.021 | – | -0.117 | -0.099 | 0.38 | 0.117 | – |
| CNDP2 (UniProt Q96KP4) | 0.013 | -0.027 | 0.024 | -0.049 | -0.011 | -0.005 | -0.02 | 0.023 | 0 | -0.035 |
| DDX39A (UniProt O00148) | -0.005 | 0.062 | -0.009 | 0.029 | 0.022 | 0 | 0.009 | -0.032 | -0.016 | -0.004 |
| DBF4 (UniProt Q9UBU7) | -0.06 | – | -0.048 | -0.017 | -0.01 | -0.062 | -0.058 | -0.012 | -0.042 | – |
| COL6A3 (UniProt P12111) | -0.087 | – | 0.174 | -0.132 | 0.047 | -0.066 | -0.099 | -0.021 | -0.54 (active) | – |
| CHMP4A (UniProt H0YIN6) | -0.077 | -0.203 | -0.253 | -0.354 | – | – | -0.055 | 0.33 | 0.15 | -0.159 |

Reference: the supplement of paper PMC10849652
